FXN GAA850 act: FXN promoter activators, primary screen, cell-based, luciferase luminescence, HEK293 lucGAA850. HEK293 lucGAA850 FXN promoter luciferase reporter, 24 h; percent of 10 µM SAHA response. activation, % at 6 µM. 0.56% of 360,000 active;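 active means activation above the average of all compounds screened plus 3 SD, cutoff fixed separately per campaign, cut at about 7.5% in these data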
esBAF inh: Bmi1 luciferase reporter increase in mESCs, primary screen, esBAF inhibitor project, mouse ES cells, Bmi1 luciferase knock-in, single point; 24 h; 100% = twice the neutral-well signal; AID 602393, 2012; 2% of 350,000 active; reporter increase, % at 12.5 µM; in the data active means activation above about 40%; inconclusive means no clear call, values can overlap the other calls;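 further: a rise in the Bmi1 reporter signal indicates esBAF inhibition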
AHR activator: AHR activators, primary screen, cell-based, luminescence, luciferase reporter, human; 2.5% of 320,000 active; activation, % at 5 µM; Aryl hydrocarbon receptor (Homo sapiens), P35869; AHR-responsive luciferase reporter cells; in the data active means activation above about 47%
Target sequence (P35869 whole entry, looked up): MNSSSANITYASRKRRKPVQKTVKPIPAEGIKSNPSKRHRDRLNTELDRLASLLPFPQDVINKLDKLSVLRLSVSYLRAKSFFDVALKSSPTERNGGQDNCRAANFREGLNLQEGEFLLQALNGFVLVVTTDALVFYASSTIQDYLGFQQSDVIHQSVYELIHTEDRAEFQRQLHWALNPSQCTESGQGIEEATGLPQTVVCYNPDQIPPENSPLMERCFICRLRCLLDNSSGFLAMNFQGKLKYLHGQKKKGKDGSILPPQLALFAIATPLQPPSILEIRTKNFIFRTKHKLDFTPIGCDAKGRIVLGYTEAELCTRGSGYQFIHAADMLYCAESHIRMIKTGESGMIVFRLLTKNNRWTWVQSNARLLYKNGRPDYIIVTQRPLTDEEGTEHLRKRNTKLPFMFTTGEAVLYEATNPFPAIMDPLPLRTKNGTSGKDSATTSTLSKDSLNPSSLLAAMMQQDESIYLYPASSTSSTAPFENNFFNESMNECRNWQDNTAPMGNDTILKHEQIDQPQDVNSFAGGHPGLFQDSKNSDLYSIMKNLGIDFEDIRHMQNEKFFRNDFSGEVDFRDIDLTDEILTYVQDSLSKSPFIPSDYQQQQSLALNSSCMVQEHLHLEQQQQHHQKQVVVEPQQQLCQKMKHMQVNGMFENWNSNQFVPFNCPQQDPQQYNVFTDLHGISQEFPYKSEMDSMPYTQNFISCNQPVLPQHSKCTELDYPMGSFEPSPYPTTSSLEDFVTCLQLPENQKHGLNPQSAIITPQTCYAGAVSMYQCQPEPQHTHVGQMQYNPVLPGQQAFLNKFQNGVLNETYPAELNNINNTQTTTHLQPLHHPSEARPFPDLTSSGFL
MITF TRPM1 HTS: activators of MITF-driven TRPM1 promoter reporter, primary screen, cell-based, SK-MEL-5, luciferase, single point. SK-MEL-5 TRPM1-promoter luciferase, 24 h; % of positive control, neutral wells = 0. activation, % at 12.5 µM. 0.75% of 300,000 active. AID 588334, 2011;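 active means mean activation of at least 80% with every replicate also reaching 80%; inconclusive means mean reaches 80% but some replicate falls short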
Wnt bcat act: Wnt/beta-catenin pathway activators, primary screen, cell-based, plate reader, single point; Wnt/beta-catenin reporter cell assay, activator; activation, % at 9.35 µM; 1.2% of 300,000 active; AID 743398, 2014; in the data active means activation above about 30%, passing the limit was not always enough; inconclusive means no clear call, values can overlap the other calls
Of the large screens only hits and unclear results are named; the others gave an inactive call. Most compounds without a hit are left out; they make up all but 4.2% or so of the library.

O=C(N[C@H]1CC[C@H](CC(=O)N2CCc3ccccc3C2)O[C@H]1CO)C1CCC1	none (no result: FXN GAA850 act, AHR activator, MITF TRPM1 HTS, Wnt bcat act)
CNC[C@H]1OCCCC[C@@H](C)Oc2ccc(NC(=O)Nc3ccc(C(F)(F)F)cc3)cc2C(=O)N([C@@H](C)CO)C[C@H]1C	none (no result: FXN GAA850 act, AHR activator, MITF TRPM1 HTS, Wnt bcat act)
O=C(Nc1nnc(SCc2ccccc2)s1)C1=COCCO1	esBAF inh 67
CN(C)CCCNC(=O)C[C@@H]1CC[C@H](NC(=O)c2ccccc2F)[C@@H](CO)O1	none (no result: FXN GAA850 act, AHR activator, MITF TRPM1 HTS, Wnt bcat act)
Cc1ccc(S(=O)(=O)N[C@@H]2CC[C@@H](CC(=O)N3CCN(c4ccccc4)CC3)O[C@H]2CO)cc1	none (no result: FXN GAA850 act, AHR activator, MITF TRPM1 HTS, Wnt bcat act)
CCCCN1C(=S)NC[C@@H]1Cc1cccc2ccccc12	esBAF inh 59
Nc1ccc2nn(-c3ccccc3)nc2c1	esBAF inh 57 (no result: AHR activator)
O=C(CSc1nnnn1C1CCCC1)Nc1cccc(NC(=O)c2ccco2)c1	none (no result: Wnt bcat act)
COc1ccc(C2=Nn3c([n+](C)c4ccccc43)SC2)cc1	AHR activator 59 (no result: esBAF inh)
O=C(CC(F)(F)F)N1C[C@H]2[C@@H](c3ccccc31)[C@@H](CO)N2C(=O)Cc1cccnc1	none (no result: FXN GAA850 act, AHR activator, MITF TRPM1 HTS, Wnt bcat act)
COCCNC(=O)C[C@@H]1C[C@H]2c3cc(NS(C)(=O)=O)ccc3O[C@H]2[C@H](CO)O1	none (no result: FXN GAA850 act, AHR activator, MITF TRPM1 HTS, Wnt bcat act)
C[C@@H]1CN([C@@H](C)CO)C(=O)c2cc(-c3ccncc3)cnc2O[C@H]1CN(C)C(=O)NC1CCCC1	none (no result: FXN GAA850 act, AHR activator, MITF TRPM1 HTS, Wnt bcat act)
CCCN(C)C[C@@H]1Oc2ncc(C#CCOC)cc2C(=O)N([C@@H](C)CO)C[C@@H]1C	none (no result: FXN GAA850 act, AHR activator, MITF TRPM1 HTS, Wnt bcat act)
CCN(CC)S(=O)(=O)c1ccc2nc(NC(=O)c3cccs3)sc2c1	AHR activator 72 (no result: esBAF inh, Wnt bcat act)
COc1ccc(C(=O)/C=C/N(C)C)cc1	Wnt bcat act 66 (no result: MITF TRPM1 HTS)
COc1ccc(-c2ccn(-c3cccc(F)n3)n2)cc1	esBAF inh 54 (no result: AHR activator)
CCc1ccccc1NC(=O)c1cc2sccc2n1C	AHR activator 64
O=C1N=C(N2CCOCC2)S/C1=C\c1ccc(-c2ccccc2Cl)o1	AHR activator 49.6 (no result: esBAF inh)
O=C1Nc2ccccc2/C1=C/c1ccccc1Cl	AHR activator 59
CCOc1ccccc1C(=O)NCC(=O)OCc1csc(CC(=O)Nc2ccc(C)cc2)n1	esBAF inh 56
COC(=O)c1ccc(OS(=O)(=O)N(C)C)cc1	esBAF inh 49
COc1cccc(NC(=O)CSc2nc3n[nH]c(C)c3c(=N)n2-c2cccc(OC)c2)c1	none (no result: Wnt bcat act)
Fc1ccc(C2CC(c3ccco3)n3ncnc3N2)cc1 (stereo not drawn)	none (no result: MITF TRPM1 HTS)
COc1cc(OC)cc(C(=O)Nc2cccnc2)c1	AHR activator 59 (no result: esBAF inh)
C[C@H](CO)N1C[C@H](C)[C@H](CN(C)C(=O)Nc2ccc(C(F)(F)F)cc2)Oc2ncc(C#C[C@@H](C)O)cc2C1=O	none (no result: FXN GAA850 act, AHR activator, MITF TRPM1 HTS, Wnt bcat act)
Cc1ccc(S(=O)(=O)/N=C(/Nc2ccc(O)c(C(=O)O)c2)c2ccccc2)cc1	Wnt bcat act 57
C[C@@H]1CN([C@H](C)CO)C(=O)Cc2cc(NC(=O)C3CC3)ccc2O[C@@H]1CN(C)C(=O)Nc1ccccc1	none (no result: FXN GAA850 act, AHR activator, MITF TRPM1 HTS, Wnt bcat act)
Clc1ccc(CN2C3=NCCN3c3ccccc32)cc1	none (no result: MITF TRPM1 HTS)
CC(=O)Oc1ccc(-c2cc3c(OC(C)=O)cc(OC(C)=O)cc3oc2=O)cc1	none (no result: MITF TRPM1 HTS)
CCC(=O)Nc1ccc2c(c1)C(=O)N(C)C[C@@H](OC)[C@@H](C)CN(Cc1ccccc1C(=O)O)[C@@H](C)CO2	none (no result: FXN GAA850 act, AHR activator, MITF TRPM1 HTS, Wnt bcat act)
CCN1CCN(C(=O)c2ccc(-c3nc4ccccc4s3)s2)CC1	Wnt bcat act 49
COCC(=O)Nc1ccc2c(c1)OC[C@@H](C)N(Cc1cc(-c3ccccc3)on1)C[C@@H](C)[C@H](OC)CN(C)C2=O	none (no result: FXN GAA850 act, AHR activator, MITF TRPM1 HTS, Wnt bcat act)
Nc1cc2nn(-c3ccccc3)nc2cc1Cl	Wnt bcat act 49 (no result: esBAF inh, AHR activator)
CCn1c(SCC(=O)N2CCC(C)CC2)nc2c([nH]c3ccccc32)c1=O	none (no result: AHR activator, MITF TRPM1 HTS)
COc1ccc(C)cc1Nc1n[n+](-c2ccccc2)c(-c2ccc(NC(C)=O)cc2)s1	AHR activator 65
COc1ccc(SCC(=O)c2cc(C)c(OC(=S)N(C)C)c(C)c2)cc1	Wnt bcat act 40.8
CCc1nc2c(sc3nc4c(cc32)COC(C)(C)C4)c(=O)n1Cc1ccco1	AHR activator 53
CCC(=O)N(C)C[C@H]1Oc2cc(C#CC3CCCC3)ccc2S(=O)(=O)N([C@@H](C)CO)C[C@@H]1C	none (no result: FXN GAA850 act, AHR activator, MITF TRPM1 HTS, Wnt bcat act)
Clc1ccc2c(N/N=C/c3ccc(Br)cc3)ccnc2c1	none
O=C(NC(=S)Nc1ccc(Cl)cn1)c1cccs1	esBAF inh 72.0
CCC(C)c1ccccc1NC(=O)c1cc2cccc([N+](=O)[O-])c2[nH]1 (stereo not drawn)	AHR activator 55 (no result: esBAF inh, MITF TRPM1 HTS)
CC(C)NC(=O)NCC[C@H]1CC[C@H](NC(=O)CN(C)C)[C@@H](CO)O1	none (no result: FXN GAA850 act, AHR activator, MITF TRPM1 HTS, Wnt bcat act)
Fc1ccc(C2=CC(c3ccco3)n3ncnc3N2)cc1 (stereo not drawn)	none (no result: esBAF inh, Wnt bcat act)
C[C@H](NC(=O)C[C@@H]1C[C@@H]2c3cc(NC(=O)CN(C)C)ccc3O[C@@H]2[C@H](CO)O1)c1ccccc1	none (no result: FXN GAA850 act, AHR activator, MITF TRPM1 HTS, Wnt bcat act)
CO[C@H]1CN(C)C(=O)c2ccc(NC(=O)Nc3ccccc3Cl)cc2OC[C@H](C)NC[C@H]1C	none (no result: FXN GAA850 act, AHR activator, MITF TRPM1 HTS, Wnt bcat act)
CN(C)C(=O)/C(=C/c1cn(-c2ccccc2)nc1-c1cccc([N+](=O)[O-])c1)NC(=O)c1ccccc1	Wnt bcat act 56
O=C(C[C@@H]1CC[C@H](NC(=O)c2ccccn2)[C@@H](CO)O1)NCc1cccc(F)c1	none (no result: FXN GAA850 act, AHR activator, MITF TRPM1 HTS, Wnt bcat act)
C[C@H]1CN([C@@H](C)CO)C(=O)c2cc(NC(=O)CCC(F)(F)F)ccc2O[C@@H]1CN(C)Cc1ccc(Cl)c(Cl)c1	none (no result: FXN GAA850 act, AHR activator, MITF TRPM1 HTS, Wnt bcat act)
C[C@H](CO)N1C[C@H](C)[C@H](CN(C)Cc2ccc(C(=O)O)cc2)Oc2ccc(NC(=O)Cc3ccccc3)cc2CC1=O	none (no result: FXN GAA850 act, AHR activator, MITF TRPM1 HTS, Wnt bcat act)
O=c1[nH]cnc2c1nnn2C1OC(CO)C(O)C1O (stereo not drawn)	esBAF inh 71 (no result: AHR activator, MITF TRPM1 HTS)
N#C/C(=C(/O)CCl)c1nc2c(s1)CCc1ccccc1-2	AHR activator 67
O=C(NC(=S)Nc1ccccc1N1CCCC1)c1cccs1	AHR activator 51 (no result: esBAF inh, MITF TRPM1 HTS)
CCCNC(=O)C1CC(=O)N(c2ccc(OCc3ccc(Cl)cc3)cc2)C1 (stereo not drawn)	none
N#CCSc1ccsc1C(=O)Nc1ccc(F)cc1	AHR activator 49.9 (no result: Wnt bcat act)
N#C/C(=C/c1ccc(-c2ccc([N+](=O)[O-])cc2)o1)C(=O)Nc1nc(-c2cccs2)cs1	none (no result: esBAF inh, AHR activator)
O=[N+]([O-])c1cccc(/C=N\N=C2c3ccccc3-c3ccccc32)c1O	none (no result: esBAF inh)
C[C@@H]1CN([C@@H](C)CO)C(=O)Cc2cc(NC(=O)NC3CCCCC3)ccc2O[C@H]1CN(C)Cc1ccc(C(=O)O)cc1	none (no result: FXN GAA850 act, AHR activator, MITF TRPM1 HTS, Wnt bcat act)
Nn1c(SCC(=O)NCCC2=CCCCC2)nnc1C(F)(F)F	AHR activator 50 (no result: esBAF inh)
Cn1cc(SCC(=O)Nc2nccs2)c2ccccc21	esBAF inh 68 (no result: MITF TRPM1 HTS)
CCNC(=O)Nc1ccc2c(c1)C(=O)N(C)[C@H]1CC[C@H](CC(=O)Nc3ccc(C)cc3)O[C@@H]1CO2	none (no result: FXN GAA850 act, AHR activator, MITF TRPM1 HTS, Wnt bcat act)
